# Test results reported in PubChem BioAssay (NCI).
# The panel holds about 83,000 compounds, 20% with a hit somewhere; the sample as a whole holds those more often.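 Interpretation: 100, growth as untreated; towards 0, rising growth inhibition; 0, no net growth; 0 to -100, cell death. Compounds scoring below 10 were considered active.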 Unmarked numbers belong to inactive results. Calls of active or inactive are those of the source.
# Legend:
# Experiment in all cases: NCI-60 one-dose screen, 48 h (100 = growth as untreated, 0 = no growth, -100 = all killed)
# HCT-15 colon = conditions: 10 µM unless noted
# HT29 colon = conditions: 10 µM unless noted
# SNB-19 CNS = conditions: 10 µM unless noted
# U251 CNS = conditions: 10 µM unless noted
# PC-3 prostate = conditions: 10 µM unless noted
# SK-MEL-5 melanoma = conditions: 10 µM unless noted
# LOX IMVI melanoma = conditions: 10 µM unless noted
# SK-MEL-2 melanoma = conditions: 10 µM unless noted
# EKVX NSCLC = conditions: 10 µM unless noted
# SN12C renal = conditions: 10 µM unless noted
# UO-31 renal = conditions: 10 µM unless noted
# TK-10 renal = conditions: 10 µM unless noted
# ACHN renal = conditions: 10 µM unless noted
# CAKI-1 renal = conditions: 10 µM unless noted
# A498 renal = conditions: 10 µM unless noted
# CCRF-CEM leukemia = conditions: 10 µM unless noted
# MOLT-4 leukemia = conditions: 10 µM unless noted
# UACC-62 melanoma = conditions: 10 µM unless noted
# SK-MEL-28 melanoma = conditions: 10 µM unless noted
# SNB-75 CNS = conditions: 10 µM
SMILES,growth (HCT-15 colon),growth (HT29 colon),growth (SNB-19 CNS),growth (U251 CNS),growth (PC-3 prostate),growth (SK-MEL-5 melanoma),growth (LOX IMVI melanoma),growth (SK-MEL-2 melanoma),growth (EKVX NSCLC),growth (SN12C renal),growth (UO-31 renal),growth (TK-10 renal),growth (ACHN renal),growth (CAKI-1 renal),growth (A498 renal),growth (CCRF-CEM leukemia),growth (MOLT-4 leukemia),growth (UACC-62 melanoma),growth (SK-MEL-28 melanoma),growth (SNB-75 CNS)
C=C1C(=O)O[C@H]2[C@H]1CC/C(Cn1cc(-c3cccc(Cl)c3)nn1)=C\CC[C@@]1(C)O[C@@H]21,-72.3% (active),-56.3% (active),37.9%,-71.1% (active),-59.1% (active),-52.6% (active),-91.1% (active),-40.8% (active),-18.4% (active),-37.1% (active),-95.4% (active),-97.1% (active),-89% (active),-82.2% (active),-26.2% (active),-40.8% (active),-18.6% (active),–,–,–
COC(=O)[C@]12CC[C@@H](C)[C@H](C)[C@@H]1C1=CC[C@@H]3[C@@]4(C)C(C=O)=C[C@@](C)(COC(=O)c5ccco5)[C@@H]4[C@H](O)C[C@@]3(C)[C@]1(C)CC2,-78.3% (active),-64.4% (active),7.8% (active),-76.8% (active),-8% (active),-94.9% (active),-91.4% (active),-44.4% (active),-18.1% (active),-19.7% (active),-76.3% (active),11.5%,-47.7% (active),-6.76% (active),-2.1% (active),-24.1% (active),-0.738% (active),–,–,–
COc1ccc(/C=N\NC(=O)CN2CCN(c3cc4c(cc3F)c(=O)c(C(=O)N/N=C/c3ccc(OC)c(OC)c3)cn4C3CC3)CC2)cc1OC,98%,6.97% (active),–,-16% (active),13.3%,41.9%,-77.7% (active),-24.8% (active),55%,-8.5% (active),85%,65.1%,102%,88.2%,89.1%,9.85% (active),5.8% (active),-52.1% (active),-34.1% (active),–
N[C@H]1CN(C(=O)c2cc3cc(Br)c(F)c(F)c3[nH]2)C[C@@H]1O,102%,103%,96.6%,95.9%,93.6%,–,89.6%,102%,92.8%,95.7%,67.2%,107%,102%,–,–,97.2%,98.1%,93.6%,106%,–
C=C(C)[C@@H]1C[C@@H]2Cc3ccc(Cl)c(C)c3N1O2,93%,–,103%,92.6%,87.9%,89.1%,98.8%,96.4%,86.2%,97.3%,99.3%,53.8%,96.8%,89.8%,83.2%,-68.9% (active),-2.28% (active),93.4%,107%,93%
O=C1NC(=C(Cl)Cl)/C(=N/S(=O)(=O)N2CCC(C3(C(F)(F)F)N=N3)CC2)N1,-60.6% (active),-10.2% (active),–,45.2%,89.6%,92%,–,101%,89.6%,87.7%,85.7%,97%,103%,–,94.9%,–,54.9%,91.7%,99.1%,–
O=[N+]([O-])c1ccc(OCCCOc2ccccc2)cc1,99.4%,–,105%,90.7%,94.3%,105%,97.6%,102%,96.8%,104%,87.2%,97.5%,106%,93.9%,102%,105%,94.6%,93.7%,103%,97.2%
C=C[C@@H]1C[C@H](O)Cc2cc(F)ccc2N1,96.4%,–,104%,93.3%,97.2%,93.3%,94.2%,123%,89.3%,101%,103%,97.7%,104%,92.3%,93.8%,-66% (active),-34.3% (active),99.1%,98.7%,87.9%
CCOC(=O)C1CCNC(=O)C1=O (stereo unspecified),111%,–,101%,111%,105%,101%,97.8%,107%,122%,97.3%,94.2%,103%,105%,97.8%,110%,93.7%,96.6%,101%,112%,101%
COc1ccc(Nc2nc(N)nc3c2CCN(Cc2ccc(OC)cc2OC)C3=O)cc1,91%,–,72.2%,75.4%,90%,80.7%,71.9%,93.7%,81.5%,70.7%,60.3%,84.8%,80.7%,92.9%,76.8%,86.1%,80.7%,68%,90%,85.7%
C[n+]1c(/C=C/c2c(O)ccc3ccccc23)ccc2ccccc21,21.6%,–,41.7%,17.3%,25.4%,36%,-65.1% (active),29.4%,44.8%,32.4%,22.2%,49.1%,31.6%,35.1%,52.9%,10.2%,–,44.6%,66.6%,49.9%
CCCCNC(=O)Oc1ccc(/C(=C(\C)c2ccccc2)c2ccc(OCCN(CC)CC)cc2)cc1,17.7%,4.17% (active),–,53.8%,59.6%,48.2%,74.8%,92.1%,80.8%,83.3%,44.1%,88.1%,88%,82.5%,65.3%,–,42%,68.3%,75.7%,–
C=C[C@@H]1C[C@H](O)Cc2c(C)cc(C)cc2N1,101%,–,109%,97.3%,88.6%,96.2%,77.6%,111%,86.9%,95.9%,96%,85.8%,103%,97.2%,89.9%,-19% (active),-46.2% (active),98.2%,102%,93.6%
COc1cc(/C=C/C(=O)c2ccc(Nc3ncnc4cc(OC)c(OC)cc34)cc2)cc(OC)c1,97.8%,–,94.9%,72.3%,78%,109%,88.3%,105%,101%,91.1%,94.4%,104%,102%,97.6%,95.8%,63.2%,53.8%,99.9%,114%,96.1%
